TDP1 block = inhibitors of human tyrosyl-DNA phosphodiesterase TDP1 | actives 0.28% (n = 350,000) | Q9NUW8 | Potency, µM (doses to about 130 µM), for the others: top-dose activity change, negative = inhibition, usual class: inhibitors | AID 485290 | recombinant TDP1, AlphaScreen DNA substrate cleavage; further: nearly all actives have a fitted effect of over 40% in size
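Recombinant human Tdp1 (E. coli-expressed, 1 nM final) preincubated with compounds 15 min at room temperature, then 5'-biotin/3'-phosphotyrosine-FITC DNA substrate (15 nM final) added for 5 min. AlphaScreen beads (10 ug/ml final) added 10 min; cleavage lowers signal.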
BLM helicase inh = Bloom syndrome helicase (human) inhibition; recombinant BLM DNA unwinding, fluorescence dequenching; actives 0.2% (n = 350,000); AID 2528; Potency, µM (doses to about 56.1 µM), for the others: top-dose activity change, negative = inhibition, hits mostly inhibitors; P54132;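 further: plate controls were vehicle for no effect and no enzyme for full effect; nearly all actives have a fitted effect of over 35% in size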
APEX1 inh = inhibitors of human APE1 endonuclease | actives 0.35% (n = 350,000) | AID 2517 | P27695 | recombinant APE1, TAMRA/BHQ-2 abasic DNA cleavage fluorescence | Potency, µM (highest dose often 65.8 µM), for the others: top-dose activity change, negative = inhibition, hits mostly inhibitors;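 further: plate controls were vehicle for no effect and reference inhibitor for full effect; nearly all actives have a fitted effect of over 55% in size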
Target sequence (P27695 whole entry, looked up): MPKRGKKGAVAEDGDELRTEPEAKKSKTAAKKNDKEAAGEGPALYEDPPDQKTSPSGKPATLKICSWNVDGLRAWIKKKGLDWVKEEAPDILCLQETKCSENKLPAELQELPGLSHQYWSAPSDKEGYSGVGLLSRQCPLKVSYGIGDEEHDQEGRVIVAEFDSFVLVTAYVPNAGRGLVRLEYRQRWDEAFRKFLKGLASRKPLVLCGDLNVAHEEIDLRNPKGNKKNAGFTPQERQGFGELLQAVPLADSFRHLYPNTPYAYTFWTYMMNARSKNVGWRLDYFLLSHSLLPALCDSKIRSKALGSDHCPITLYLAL
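APE1 at 0.75 nM preincubated 15 min at room temperature with compound. Reaction then started with 50 nM double-stranded THF-abasic substrate labelled with TAMRA/BHQ-2, and 525/598 nm fluorescence read kinetically. Activity taken as third-minus-first read difference, normalized to DMSO and NSC13755 controls.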
L3MBTL1 inh = inhibitors of human L3MBTL1 | Q9Y468 | AlphaScreen L3MBTL1–H3K9me1 peptide binding | Potency, µM (highest dose often 57.1 µM), without a hit: at the highest dose activity, negative = inhibition, most hits filed as inhibitors | actives 0.66% (n = 230,000); further: nearly all actives have a fitted effect of over 60% in size
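L3MBTL1 (50 nM) pre-complexed 30 min with biotinylated H3(1-15)K9me1 peptide (75 nM), then compounds added for 30 min at room temperature; AlphaScreen streptavidin donor/nickel chelate acceptor beads (10 ug/mL final) read after 30 min dark incubation.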
RECQ1 helicase = RECQ1 (human) helicase inhibition; P46063; RECQ1 DNA unwinding, red fluorescence kinetic read; Potency, µM (series often up to 57.3 µM), for the others: at the highest dose activity, negative = inhibition, usual class: inhibitors; actives 0.54% (n = 240,000); AID 2549;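 further: plate controls were vehicle for no effect and no enzyme for full effect; nearly all actives have a fitted effect of over 30% in size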
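50 nM RECQ1T1 preincubated 15 min with compound in Tris pH 8.0 buffer with MgCl2, DTT, Tween-20 and 2.5 ug/ml poly(dI-dC); started with 200 nM TAMRA/BHQ-2 forked duplex and 2 mM ATP. Unwinding read as fluorescence (525/598 nm), two reads 2 h apart.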
JMJD2E inh = JMJD2E (human) inhibition; JMJD2E catalytic domain, FDH-coupled NADH fluorescence (FDH is formaldehyde dehydrogenase); Potency, µM (titrated, usually from 57.1 µM), for inactives: at the top dose activity change, negative = inhibition, usual class: inhibitors; AID 2147; B2RXH2; actives 1.6% (n = 230,000); active means well fitted inhibition curve with a large enough effect, not every such curve was filed as active; inconclusive means small, poorly fitted or top-dose-only effect, or another doubt; inactive means no such curve, though single readings can be large or run the other way;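 further: 0% = wells with enzyme and -100% = buffer wells without enzyme; nearly all actives have a fitted effect of over 50% in size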
Target sequence (B2RXH2 1-337 limits assumed): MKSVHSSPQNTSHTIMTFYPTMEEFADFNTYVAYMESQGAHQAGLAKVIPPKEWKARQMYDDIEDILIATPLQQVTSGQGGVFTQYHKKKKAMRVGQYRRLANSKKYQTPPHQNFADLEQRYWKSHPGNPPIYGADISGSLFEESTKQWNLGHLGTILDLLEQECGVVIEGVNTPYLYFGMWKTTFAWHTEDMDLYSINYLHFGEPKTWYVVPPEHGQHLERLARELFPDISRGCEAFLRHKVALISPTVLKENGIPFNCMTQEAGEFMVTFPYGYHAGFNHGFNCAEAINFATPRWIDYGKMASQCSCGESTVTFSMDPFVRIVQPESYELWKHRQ
Active calls of the source: *; i = inactive; ? = inconclusive; / = no result shown; [ ] = another dose, or the depositor's remark. This excerpt belongs to a sample that is enriched for hits. Unless noted, the call rests on the fitted dose curve; in most records, active means well fitted curve in the direction sought with a large enough effect; inconclusive means small, poorly fitted or top-dose-only effect, or another doubt; inactive means no such curve, though single readings can be large; an effect the other way counts as inactive or inconclusive. Unless noted, on the % scale 0 is the no-effect control and ±100 the full control effect; potency means the concentration at half of the fitted maximal effect.

SMILES	TDP1 block	BLM helicase inh	APEX1 inh	L3MBTL1 inh	RECQ1 helicase	JMJD2E inh
CC(C)(O/N=C(\C(=O)N[C@@H]1C(=O)N2C(C(=O)[O-])=C(C[n+]3ccccc3)CS[C@H]12)c1csc(N)n1)C(=O)O	/	/	-14%[21 µM]	/	/	/
S=c1[nH]nc(-c2ccco2)n1/N=C/c1ccccn1	5%	-4%	-1%	-2%[11.4 µM]	i	-29%
CC(C)(C)C(=O)Nc1ccc(C(=O)Nc2cccc(Oc3ccc(C(=O)O)c(C(=O)O)c3)c2)cc1	35µM*	-6%	?	-6%	/	/
COc1ccc(C2Nc3ccccc3C(=O)N2Cc2ccccn2)cc1COc1ccc(NC(C)=O)cc1 (stereo not given)	-11%	/	/	/	/	/
NS(=O)(=O)c1ccc(N=Nc2c(O)c(C(=O)O)cc3ccccc23)cc1	3%	-13%	-7%	-25%	-23%	-11%
CCN(c1ccccc1)S(=O)(=O)c1nnc(NC(=O)COc2ccc(OC)cc2)s1	4%	-16%	/	/	/	/
c1cn(-c2cc(-c3ccc4c(c3)OCO4)ncn2)cn1	/	-2%	8.9µM*	/	-8%	/
CCCC(=O)OC[C@@H](OC(=O)CCC)[C@@H](OC(=O)CCC)[C@H](Cn1c2nc(=O)[nH]c(=O)c-2nc2cc(C)c(C)cc21)OC(=O)CCC	/	-4%	/	/	/	/
Oc1ccc(/C=N/NC(=S)Nc2cccnc2)cc1O	1%	-5%	?	11µM*	8.9µM*	16µM*
CC(C)(C)[C@@H]1C=C(C(=O)O)O[C@H](OCc2ccc(CO)cc2)C1	6%	0%	-1%	2%	-8%	-4%
O=[N+]([O-])c1ccc(-n2cccn2)c(-c2nn[nH]n2)c1	5%	-8%	3%	/	-3%	0%
COc1ccc(C2c3ccc(OCc4ccccc4)cc3Oc3ncn(CCN4CCOCC4)c(=N)c32)cc1OC (stereo not given)	5%	/	/	/	/	/
CC1(C)C(=O)Nc2ccccc2N1C(=O)COC(=O)Cc1ccccc1F	-16%	/	-7%	0%	/	/
O=C(NCCc1ccc(F)cc1)C1CCCO1 (stereo not given)	/	-29%	150µM*	8%	/	/
COc1cc(/C=C(/C#N)C(=O)Nc2ccccc2)ccc1OCc1ccc(C(=O)O)cc1	-13%	-4%	-4%	/	-2%	-25%
C=C(C)C(=O)Nc1cccc(C2=NOC3(C2)C[C@@H](C(N)=O)N(C(=O)C2(C)CC2)C3)c1 (stereo not given in full)	11µM*	4%	?	/	10µM*	-17%
CCN(CC)c1ccc(/C=N/Nc2ccc(C)cc2)c(O)c1	8%	-4%	-1%	?	0%	?
O=C(O)c1cccnc1C(=O)O	4%[56.1 µM]	-11%	51%	?	-3%	2µM*
CCOC(=O)NNc1ccc2nonc2c1[N+](=O)[O-]	/	-26%	?	32µM*	?	6.3µM*
c1nc(NCc2ccc3c(c2)OCO3)c2[nH]cnc2n1	1%	/	/	/	/	/
O=C1c2ccccc2C(=O)c2c(Nc3ccc(CCO)cc3)ccc(O)c21	14%	-14%	6%	5.6µM*	-8%	-26%
CC(C)(C)OC(=O)CN1C(=O)S/C(=C\c2ccc(-c3cccc(C(=O)O)c3)o2)C1=O	/	0%	-28%	?	/	/
Cc1ccc(-c2cc(C(=O)NC3=NCCS3)c3cc(Br)ccc3n2)o1	8%	4%	0%	32µM*	-26%	8.9µM*
N#Cc1c(NC(=O)CS(=O)(=O)c2ccc(Cl)cc2)sc2c1CCCCC2	0%	0%	/	/	/	/
CC(=O)n1cc([C@H]2C=C(C(=O)NCc3ccccc3)O[C@@H](OCCCCO)C2)c2ccccc21	8%	-5%	-1%	-4%	6%	?
SMILES	TDP1 block	BLM helicase inh	APEX1 inh	L3MBTL1 inh	RECQ1 helicase	JMJD2E inh
C=CCNc1nnc(Cc2ccc(C(C)C)cc2)c(=O)[nH]1	50µM*	-9%	-11%	/	/	/
C=C1[C@@H]2CC[C@@H](C2)C1(C)C	/	/	-1%	/	/	/
O=c1[nH]ncn1-c1ccccc1C(F)(F)F	0%	-2%	-10%	1%	-17%	4%
O=C(OCC(=O)N1CCCC1=O)c1nc(Cl)c(Cl)c(Cl)c1Cl	45µM*	-15%	?	/	/	/
CC(C)COCc1ccc(O)c2ncccc12	5%	-5%	0%	20µM*	-6%	20µM*
CC(C)OC(C)C	7%	2%	5%	/	11%	/
CC(=O)Nc1ccc(S(=O)(=O)NCCc2csc3nc(-c4ccc(Cl)cc4)nn23)cc1	5%	2%	/	/	/	/
COc1ccccc1C(=O)NC(=O)CSc1nnc2ccccn12	-1%	/	18%	4%	/	/
Cc1ccc(C)n1-c1cccc(C(=O)O)c1	?	?	1.8µM*	1.8µM*	?	?
S=c1[nH]nc(Nc2cccc3ccccc23)s1	15%	0%	-3%	-18%	-5%	25µM*
COc1ccc(-c2nn(C)c3sc(C(=O)Nc4cc(OC)c(OC)c(OC)c4)cc23)cc1OC	12%	20µM*	/	/	/	/
CCCCC[n+]1ccn(C2=C([O-])c3ccccc3C(=O)/C2=N\S(=O)(=O)c2ccccc2)c1	4%	-8%	16%	2%	i	-15%
CCOC(=O)C1=C(c2ccccc2)N=c2s/c(=C\c3ccco3)c(=O)n2C1c1cccs1 (stereo not given)	/	?	-4%	22%	?	13µM*
COc1cc(/C=C(\C#N)C(=O)Nc2ccc(C(=O)O)cc2)ccc1OC(=O)c1cccc(F)c1	50µM*	-4%	?	2%	/	/
CC(=O)c1ccc2c(c1)C1C=CCC1C(C(=O)O)N2 (stereo not given)	6%	-8%	?	1.3µM*	i	2%
CC(=O)Nc1ccc(-c2ccc3nnc(C)n3n2)cc1	0%	-4%	7%	/	-3%	?
Cc1nn(S(=O)(=O)c2ccc(C(C)(C)C)cc2)c(C)c1S(=O)(=O)N1CCC(C)CC1	2%	-6%	/	/	/	/
Nc1ccccc1Nc1cc(-c2ccccc2)[nH]n1	8%	-5%	-2%	-21%	-6%	20µM*
CCC(=O)NC(c1cccs1)c1ccc2cccnc2c1O (stereo not given)	2%	-9%	10%	18µM*	i	25µM*
CCOC(=O)CSC1=Nc2ccccc2C2=NC(CCC(=O)NCc3ccccc3)C(=O)N12 (stereo not given)	-4%	0%	/	/	/	/
C=CCOc1c(CNc2ccc3[nH]c(=O)[nH]c3c2)cccc1OC	6%	1%	4%	-1%	i	20µM*
OC[C@@H](O)C(O)[C@H](O)CO	/	/	-4%	/	/	/
Nc1nc(O)c(N=Nc2ccc(S(N)(=O)=O)cc2)c(=O)[nH]1	/	-5%	14%	/	/	/

Assay outcomes: PubChem BioAssay, National Center for Advancing Translational Sciences (NCATS)
